Among the data in PubChem BioAssay (NCATS) are outcome and Potency values, retold here.

The structures appear in SMILES notation. Records with an inconclusive call do not appear. The source made the active and inactive calls. Unless noted, calls come from the whole dose curve; as a rule, active = well fitted curve in the direction sought with a large enough effect; inconclusive = small, poorly fitted or top-dose-only effect, or another doubt; inactive = no such curve, though single readings can be large; an effect the other way counts as inactive or inconclusive.

Assay [1] in a line: qHTS assay for measurement of the activity of small molecule inhibitors on Zika virus induced Caspase-3 activity in human iPSC derived neural progenitor cells (hNPCs) (AID 1224857). Note: nearly all actives have a fitted effect of over 65% in size. In outline:
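Quantitative HTS format: human iPSC neural progenitors, 1 h compound pretreatment, ZIKV 2 FFU/cell for 6 h at 37 C. Percent inhibition derived from luminescent caspase-3/7 signal between uninfected and infected controls.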
On the technique in general: In qHTS, concentration-response curves come from the screen itself.

Assay [2] is described as follows: qHTS assay for measurement of the activity of small molecule inhibitors on Zika virus induced Caspase-3 activity in human astrocytoma cells (AID 1224859). The gist of the method:
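Readout is luminescence from Caspase-Glo 3/7 added after a 6 h ZIKV infection (2 FFU/cell) of compound-pretreated (1 h) SNB-19 cells; data expressed as % inhibition versus uninfected and infected wells.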

Assay [3] in a line: qHTS assay to identify small molecule inhibitors of chordoma cells - UCH-1 (AID 1259355). Note: nearly all actives have a fitted effect of over 55% in size. In outline: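 Seed 800 cells per well; incubate overnight at 37 C, 5% CO2. Add test compounds (15 concentrations), then the auranofin–topoisomerase-agent combination. Incubate 48hr, add CellTiter-Glo, wait 30min, read luminescence.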
Assay [4] in a line: qHTS assay to identify small molecule inhibitors of chordoma cells - UCH-2 (AID 1259356). Note: series mostly up to about 46 µM.
Assay [5] can be described thus: P-glycoprotein substrates identified in KB-8-5-11 adenocarcinoma cell line, qHTS therapeutic library screen (AID 1346987). Note: nearly all actives have a fitted effect of over 65% in size. Note: potency is the fitted concentration of half-maximal effect. In outline:
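Steps: plate 500 KB-8-5-11 cells/well in DMEM + 10% FCS (colchicine removed); pin compounds in dose-response; incubate 72 h, 37 degree C, 5% CO2; add CellTiter-Glo, 5 min; read luminescence.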

The nature of assay [6]: NS1 protein of Zika virus - qHTS assay to identify small molecule inhibitors in human HEK 293 cells (AID 1347053). Note: series mostly up to about 46 µM; nearly all actives have a fitted effect of over 55% in size. The gist of the method:
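Inhibition of NS1 expression was scored in HEK 293 cells given compound 1 h ahead of MR766 virus (MOI = 0.5). Following 24 h at 37 C, two anti-NS1 antibodies generated a TR-FRET signal, scaled between uninfected and infected controls.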

The nature of assay [7]: qHTS of pediatric cancer cell lines to identify multiple opportunities for drug repurposing: Primary screen for TC32 cells (AID 1347089). Note: nearly all actives have a fitted effect of over 60% in size. In outline:
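TC32 cells, 500-1,000/well in growth medium, compound-treated 48 h at 37 °C; viability from CellTiter-Glo luminescence. Primary screen: MIPE 11-point (0.78 nM–46 µM final), NPC 8-point (0.59 nM–46 µM final); confirmatory at 11-point dilutions.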

Assay [8] addresses Atrial natriuretic peptide receptor 1 (Homo sapiens) (UniProt P16066). The assay is described as follows: Natriuretic polypeptide receptor (hNpr1) antagonism - Pilot screen (AID 1347049; calls by dose curve;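 note: agonist-evoked cGMP luminescence read 20 min after hNppA addition; series mostly up to about 58 µM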). In outline:
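Readout is cGMP-driven firefly luciferase luminescence in HEK293 cells carrying hNpr1 and a PDE5-domain GloSensor, read before and 20 min after 0.1 nM hNppA stimulation. Cells had 2% substrate reagent for 2 h and test compound for 30 min.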

Assay [9] deals with Atrial natriuretic peptide receptor 2 (Homo sapiens) (UniProt P20594). In words: Natriuretic polypeptide receptor (hNpr2) antagonism - Pilot subtype selectivity assay (AID 1347050; calls by dose curve). In outline: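 Pilot selectivity screen against hNpr2: HEK293 cGMP-sensor cells are treated with LOPAC1280 compounds, then with hNppC peptide at 1 nM final. The cGMP-driven luminescence change over 20 min at room temperature is the read-out.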

The target in assay [10] is T1, Tyrosine-protein phosphatase non-receptor type substrate 1 (Homo sapiens) + Leukocyte surface antigen CD47 (Homo sapiens) (UniProt P78324+Q08722). In words: CD47-SIRPalpha protein protein interaction - LANCE assay qHTS validation (AID 1347057; active = well fitted curve in the direction sought with a large enough effect in the signal ratio, with a control signal flat, not every such curve was filed as active; the % refers to the signal ratio; note: series mostly up to about 38 µM). In outline:
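First, His-tagged CD47 and Eu-labelled anti-His antibody met the compound for 30 min; next, site-specifically biotinylated SIRPalpha was added for 30 min; finally streptavidin-APC was added before reading the TR-FRET ratio.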
Background: TR-FRET usually uses a lanthanide donor and a delayed reading to cut background.

In assay [11] the target is T1, Tyrosine-protein phosphatase non-receptor type substrate 1 (Homo sapiens) + Leukocyte surface antigen CD47 (Homo sapiens). The assay is described as follows: CD47-SIRPalpha protein protein interaction - HTRF assay qHTS validation (AID 1347058; active = well fitted curve in the direction sought with a large enough effect in the signal ratio, not every such curve was filed as active; the % refers to the signal ratio;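 note: recombinant soluble extracellular CD47 with His tag and biotinylated SIRPalpha domains; series mostly up to about 38 µM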). The gist of the method: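 TR-FRET read (Ch1/Ch2 ratio) of soluble extracellular CD47 and Avi-biotinylated SIRPalpha domains in PBS pH 7.4 with 0.05% IGEPAL; 7-point compound titration. Sequential 30 min room-temperature steps; non-biotinylated SIRPalpha as control inhibitor.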

Assay [12] has the same target. The assay is described as follows: CD47-SIRPalpha protein protein interaction - Alpha assay qHTS validation (AID 1347059).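 Note: bead proximity luminescence from CD47 binding SIRPalpha after compound preincubation with SIRPalpha.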 In outline: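 Binding is measured by AlphaScreen proximity: Ni-NTA acceptor beads capture His-CD47, streptavidin donor beads capture biotin-SIRPalpha. Each of three additions (SIRPalpha with compound, CD47, beads) incubates 30 min at room temperature protected from light.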

The target in assay [13] is Parathyroid hormone/parathyroid hormone-related peptide receptor (Homo sapiens) (UniProt Q03431). The assay is described as follows: qHTS for PTHR1 Agonists: Optimization Screen against the NCGC LOPAC library (AID 1347079).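 Note: GloSensor cAMP luminescence in HEK-293 GP2 cells expressing human PTHR1 with IBMX.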 In outline:
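Agonist readout: GloSensor cAMP luminescence, read after 15 min at room temperature. HEK-293-derived GP2 line carries PTHR1; compounds tested as a titration for 1 hr at 37C in presence of IBMX. M-PTH (1-15) served as control.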

Atrial natriuretic peptide receptor 2 (Homo sapiens), sequence (P20594 whole entry, looked up): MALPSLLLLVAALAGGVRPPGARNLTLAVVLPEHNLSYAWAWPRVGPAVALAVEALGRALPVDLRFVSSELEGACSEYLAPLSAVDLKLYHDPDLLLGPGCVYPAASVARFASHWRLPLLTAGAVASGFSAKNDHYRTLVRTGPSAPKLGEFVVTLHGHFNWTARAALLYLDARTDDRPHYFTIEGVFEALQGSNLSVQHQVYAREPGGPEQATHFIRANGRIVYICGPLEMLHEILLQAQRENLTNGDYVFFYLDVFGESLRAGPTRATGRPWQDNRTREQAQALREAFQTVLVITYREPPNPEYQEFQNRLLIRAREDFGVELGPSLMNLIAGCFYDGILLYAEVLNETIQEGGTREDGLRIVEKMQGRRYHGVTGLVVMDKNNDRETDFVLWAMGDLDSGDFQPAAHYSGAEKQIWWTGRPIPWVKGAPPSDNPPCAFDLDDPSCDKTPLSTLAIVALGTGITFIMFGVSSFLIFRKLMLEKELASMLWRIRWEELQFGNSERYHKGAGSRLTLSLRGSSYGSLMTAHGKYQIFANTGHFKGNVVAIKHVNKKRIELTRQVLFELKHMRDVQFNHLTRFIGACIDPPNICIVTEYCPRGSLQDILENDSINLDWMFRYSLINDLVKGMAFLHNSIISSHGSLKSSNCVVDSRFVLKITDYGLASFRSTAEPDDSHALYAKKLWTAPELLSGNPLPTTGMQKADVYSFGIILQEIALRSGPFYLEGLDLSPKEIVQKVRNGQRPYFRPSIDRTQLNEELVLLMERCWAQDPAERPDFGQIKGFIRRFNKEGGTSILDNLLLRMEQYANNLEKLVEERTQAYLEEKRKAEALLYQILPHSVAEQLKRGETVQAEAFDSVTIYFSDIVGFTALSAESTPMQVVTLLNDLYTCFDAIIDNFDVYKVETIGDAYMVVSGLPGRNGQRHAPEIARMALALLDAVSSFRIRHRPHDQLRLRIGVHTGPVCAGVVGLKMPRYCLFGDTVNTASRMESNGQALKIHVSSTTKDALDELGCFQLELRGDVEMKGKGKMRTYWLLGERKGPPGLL
T1 sequence (P78324 whole entry, looked up): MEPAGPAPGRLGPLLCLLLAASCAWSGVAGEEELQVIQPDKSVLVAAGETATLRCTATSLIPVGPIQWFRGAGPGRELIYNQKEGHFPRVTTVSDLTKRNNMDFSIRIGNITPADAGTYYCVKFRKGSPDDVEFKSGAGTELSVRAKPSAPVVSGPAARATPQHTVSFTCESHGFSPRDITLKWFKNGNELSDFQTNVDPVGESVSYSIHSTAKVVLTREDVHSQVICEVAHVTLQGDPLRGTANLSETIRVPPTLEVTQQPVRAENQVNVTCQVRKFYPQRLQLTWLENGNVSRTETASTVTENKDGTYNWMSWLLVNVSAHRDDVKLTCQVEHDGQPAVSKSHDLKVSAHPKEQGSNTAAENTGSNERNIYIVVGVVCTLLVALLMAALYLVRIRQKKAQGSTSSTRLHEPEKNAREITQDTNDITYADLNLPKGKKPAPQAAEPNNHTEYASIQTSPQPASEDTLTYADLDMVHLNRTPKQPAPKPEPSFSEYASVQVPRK
T1 sequence (Q08722 whole entry, looked up): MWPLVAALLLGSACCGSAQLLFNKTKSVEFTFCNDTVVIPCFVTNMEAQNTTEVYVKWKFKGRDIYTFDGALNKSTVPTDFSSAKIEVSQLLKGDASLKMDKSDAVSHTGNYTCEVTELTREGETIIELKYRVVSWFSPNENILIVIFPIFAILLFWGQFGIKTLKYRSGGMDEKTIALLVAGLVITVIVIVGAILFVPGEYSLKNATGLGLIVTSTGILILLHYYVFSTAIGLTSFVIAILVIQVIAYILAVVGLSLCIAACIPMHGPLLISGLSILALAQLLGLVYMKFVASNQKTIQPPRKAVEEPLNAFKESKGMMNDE
Atrial natriuretic peptide receptor 1 (Homo sapiens), sequence (P16066 whole entry, looked up): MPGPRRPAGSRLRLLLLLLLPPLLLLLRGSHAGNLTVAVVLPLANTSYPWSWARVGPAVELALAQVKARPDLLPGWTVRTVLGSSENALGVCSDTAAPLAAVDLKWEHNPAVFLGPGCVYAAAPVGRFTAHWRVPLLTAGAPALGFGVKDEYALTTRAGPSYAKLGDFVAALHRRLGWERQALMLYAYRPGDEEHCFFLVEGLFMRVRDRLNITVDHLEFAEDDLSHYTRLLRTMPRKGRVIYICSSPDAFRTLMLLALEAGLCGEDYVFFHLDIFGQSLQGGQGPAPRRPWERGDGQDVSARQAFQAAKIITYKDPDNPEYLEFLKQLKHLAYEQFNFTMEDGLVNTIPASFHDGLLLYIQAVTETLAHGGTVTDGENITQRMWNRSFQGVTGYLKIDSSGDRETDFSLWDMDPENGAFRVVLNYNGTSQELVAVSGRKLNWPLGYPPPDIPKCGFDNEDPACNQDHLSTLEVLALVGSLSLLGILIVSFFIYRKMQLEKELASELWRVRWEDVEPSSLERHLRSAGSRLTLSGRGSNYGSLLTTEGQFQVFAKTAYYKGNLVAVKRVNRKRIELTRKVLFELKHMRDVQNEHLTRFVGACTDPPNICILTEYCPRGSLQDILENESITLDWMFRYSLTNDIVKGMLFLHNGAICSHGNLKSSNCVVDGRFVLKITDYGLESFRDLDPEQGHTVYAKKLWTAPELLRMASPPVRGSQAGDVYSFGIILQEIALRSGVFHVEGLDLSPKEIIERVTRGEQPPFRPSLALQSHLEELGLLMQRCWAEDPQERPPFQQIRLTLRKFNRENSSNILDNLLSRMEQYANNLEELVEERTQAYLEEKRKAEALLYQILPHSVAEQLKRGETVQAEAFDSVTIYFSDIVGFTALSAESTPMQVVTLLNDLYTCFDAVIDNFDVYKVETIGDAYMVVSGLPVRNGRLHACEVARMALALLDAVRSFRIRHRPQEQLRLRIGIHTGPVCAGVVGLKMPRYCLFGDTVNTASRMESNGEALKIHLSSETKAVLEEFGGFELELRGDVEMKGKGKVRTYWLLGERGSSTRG
Parathyroid hormone/parathyroid hormone-related peptide receptor (Homo sapiens), sequence (Q03431 whole entry, looked up): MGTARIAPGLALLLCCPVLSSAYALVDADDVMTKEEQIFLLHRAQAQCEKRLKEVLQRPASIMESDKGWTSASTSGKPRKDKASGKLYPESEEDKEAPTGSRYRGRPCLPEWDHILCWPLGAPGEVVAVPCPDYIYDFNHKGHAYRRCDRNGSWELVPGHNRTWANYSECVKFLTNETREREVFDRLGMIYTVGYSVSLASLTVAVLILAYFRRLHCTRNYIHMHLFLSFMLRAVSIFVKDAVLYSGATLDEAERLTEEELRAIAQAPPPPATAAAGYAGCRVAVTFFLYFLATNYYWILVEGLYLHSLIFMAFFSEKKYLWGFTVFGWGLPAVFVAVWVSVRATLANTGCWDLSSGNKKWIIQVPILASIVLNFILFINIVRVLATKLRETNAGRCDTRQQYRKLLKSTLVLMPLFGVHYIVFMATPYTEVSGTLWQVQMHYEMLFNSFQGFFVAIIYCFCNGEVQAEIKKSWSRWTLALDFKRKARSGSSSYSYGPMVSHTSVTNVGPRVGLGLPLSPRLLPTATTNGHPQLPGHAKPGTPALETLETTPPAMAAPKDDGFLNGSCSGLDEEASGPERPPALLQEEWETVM

With `CC(C)NC[C@@H](O)COc1cccc2ccccc12`, the call in assay [1] and in [2] was inactive. In addition, the Potency entry in assay [3], in assay [4], in [5], in assay [6] and in assay [7] was “inactive” throughout.

Consider `CCN(CC)CCOC(=O)C(c1ccccc1)C1CCCCC1` (stereo unspecified), for which the outcome in [1] and in assay [2] was inactive. The Potency entry in assay [3], in assay [4], in assay [5], in [6] and in assay [7] was “inactive” in each case.

As for `CCCn1c(=O)[nH]c(=O)c2[nH]cnc21`, the molecule was classed as inactive in assay [1], in assay [2], in [8], in assay [9], in assay [10] and in [11]. Besides, the molecule was called inactive in [13]. The Potency entry in assay [3], in [4], in [6] and in [12] was “inactive” in each case.

For the molecule `C[C@@H]1C(=O)NC2=Nc3cccc(Cl)c3CN21`, the call in assay [1], in assay [2], in assay [8], in assay [9], in assay [10] and in [11] was inactive. In assay [13], the molecule was called inactive. In addition, the Potency result in assay [3], in assay [4], in assay [6] and in assay [12] was “inactive” each time. Further, the Potency in assay [5] was 0.82 µM (active).

On to `COc1cc2c(cc1OC)C(C(C(=O)N(CCc1ccc(OC)c(OC)c1OC)CCc1ccc(OC)c(OC)c1OC)c1ccccc1)=NCC2` (stereo unspecified), for which the molecule was classed as inactive in [1] and in [2]. Besides, the Potency result in assay [3], in [4], in [6] and in assay [7] was “inactive” in each case. The Potency in assay [5] is 9.2 µM (active).

Take `CCN(CC)CCOc1ccc(C(O)(Cc2ccc(Cl)cc2)c2ccc(C)cc2)cc1` (stereo unspecified): the molecule was classed as inactive in assay [1] and in assay [2]. The Potency result in assay [3] is “inactive”.

Consider `CC[C@H](C)C(=O)O[C@H]1CCC=C2C=C[C@H](C)[C@H](CC[C@@H]3C[C@@H](O)CC(=O)O3)[C@H]21`, for which the result in assay [1], in assay [2], in [8], in [9], in assay [10] and in assay [11] was inactive. For the same molecule, in [13], the result was inactive. Moreover, the Potency entry in assay [3], in [4], in assay [6] and in assay [12] was “inactive” each time.

On to `CCCCCCCCCCCCCCCC[N+](C)(C)CC`, for which the outcome in assay [1] and in assay [2] was inactive. Also, the Potency result in [3] is “inactive”.

Turning to `C[C@]12CCC(=O)C=C1[C@@H]1C[C@@H]1[C@H]1[C@@H]3[C@@H]4C[C@@H]4[C@@]4(CCC(=O)O4)[C@@]3(C)CC[C@@H]12`, the molecule was classed as inactive in assay [1] and in [2]. Further, the Potency entry in assay [3], in [4], in assay [6] and in assay [7] was “inactive” each time. For the same molecule, the Potency in assay [5] is 4.11 µM (active).

On to `CCCCN1CCCC1C(=O)Nc1c(C)cc(C)cc1C` (stereo unspecified), for which the outcome in [1] and in assay [2] was inactive. In addition, the Potency result in assay [3], in assay [4], in assay [5], in assay [6] and in [7] was “inactive” throughout.

For `CCN(CC)CCNC(=O)COc1ccc(Cl)cc1`, the outcome in assay [1] and in [2] was inactive. Further, the Potency result in assay [3], in assay [4], in assay [5], in assay [6] and in assay [7] was “inactive” in each case.

Take `CC(C)C[C@H]1C(=O)N2CCC[C@H]2[C@]2(O)O[C@](NC(=O)[C@@H]3C=C4c5cccc6[nH]c(Br)c(c56)C[C@H]4N(C)C3)(C(C)C)C(=O)N12`: the molecule was classed as inactive in [1], in assay [2], in [8], in [9] and in assay [13]. Besides, the Potency result in assay [3], in assay [4] and in [12] was “inactive” throughout.

Turning to `CCCCOc1ccc(OCCCN2CCOCC2)cc1`, the call in assay [1] and in assay [2] was inactive. Moreover, the Potency result in assay [3], in assay [4], in [6] and in [7] was “inactive” each time.

With `CCN1CCN(c2cc3c(cc2F)c(=O)c(C(=O)O)cn3C2CC2)CC1`, the molecule was called inactive in [1] and in [2]. In addition, the Potency entry in assay [3], in assay [4], in assay [5], in assay [6] and in [7] was “inactive” each time.

Turning to `Cc1ccc(O)c2ncccc12`, the outcome in assay [1] and in assay [2] was inactive. For the same molecule, the Potency entry in [3], in [4], in [5], in [6] and in [7] was “inactive” in each case.

On to `CCCCCCCCCCCCCCCCOP(=O)([O-])OCC[N+](C)(C)C`, for which the call in assay [1] and in assay [2] was inactive. Moreover, the Potency entry in [3], in [4], in [6] and in assay [7] was “inactive” in each case.

In the case of `CN=C(NC#N)NCCSCc1csc(N=C(N)N)n1`, the molecule was classed as inactive in [1] and in assay [2]. The Potency result in [3], in assay [4], in assay [5], in [6] and in assay [7] was “inactive” in each case.

Take `O=C(O)CCCCC(=O)O`: the molecule was classed as inactive in assay [1] and in [2]. The Potency entry in assay [3], in assay [4], in assay [5], in [6] and in [7] was “inactive” throughout.

Turning to `C[C@]12C=CC(=O)C=C1CC[C@@H]1[C@@H]2[C@@H](O)C[C@@]2(C)[C@H]1CC[C@]2(O)C(=O)CO`, the outcome in [1] and in assay [2] was inactive. Moreover, the Potency entry in [3], in assay [4], in assay [5], in assay [6] and in assay [7] was “inactive” in each case.

Consider `Oc1c(Cl)cc(Cl)cc1Sc1cc(Cl)cc(Cl)c1O`, for which the molecule was classed as inactive in [1] and in assay [2]. Besides, the Potency result in assay [3], in assay [4], in assay [6] and in [7] was “inactive” in each case. Also, the Potency in assay [5] was 4.61 µM (active).

On to `NCCC(O)(P(=O)(O)O)P(=O)(O)O`, for which the outcome in assay [1] and in assay [2] was inactive. Also, the Potency result in assay [3], in [4], in assay [6] and in assay [7] was “inactive” in each case.

As for `COC1=CC(=O)C[C@@H](C)[C@]12Oc1c(Cl)c(OC)cc(OC)c1C2=O`, the result in assay [1] and in assay [2] was inactive. Moreover, the Potency entry in [3], in [4] and in assay [6] was “inactive” each time.

As for `C=C1C(=C/C=C2\CCC[C@]3(C)[C@@H]([C@H](C)/C=C/[C@@H](O)C4CC4)CC[C@@H]23)C[C@@H](O)C[C@@H]1O`, the result in assay [1] and in assay [2] was inactive. Further, the Potency entry in [3], in assay [4], in assay [6] and in [7] was “inactive” throughout. Besides, in [5], the Potency is 8.2 µM (active).

Regarding `CN1CCCC(CC2c3ccccc3Sc3ccccc32)C1` (stereo unspecified), the result in [1] and in assay [2] was inactive. The Potency result in assay [3] and in assay [4] was “inactive” each time.
